From PubChem
KDM5B inhibitor = blocks human KDM5B histone demethylase activity; Potency, µM (top dose mostly 57.7 µM), usual class: inhibitors; AID 1347165; Q9UGL1; hit rate 2.6% among 220,000; KDM5B demethylase, FDH-coupled NADH fluorescence (FDH is formaldehyde dehydrogenase); active means well fitted inhibition curve with a large enough effect; further: nearly all actives have a fitted effect of over 70% in size
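Measured: NADH fluorescence change, 30 min, RT. System: KDM5BΔAP 200 nM final, H3K4me3 peptide, α-KG, Fe(II), ascorbate, NAD⁺ plus FDH, pH 7.5 HEPES. Compounds: titrated, 10 min pre-incubation with enzyme.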
Large screens that a line does not name were inactive; ! = not confirmed by another sample. Shown is part of a subset that was picked to be rich in hits.

O=C(c1cc2ccccc2cc1O)N1CCN(c2ccccn2)CC1	none
CCNC(=O)O[C@@H]1CO[C@H]2[C@@H]1OC[C@@H]2Nc1nccc(-c2cccs2)n1	KDM5B inhibitor 28µM
Cn1c([C@H]2CCN(S(=O)(=O)Cc3ccccc3)C2)nc2ccccc21	none
COc1ccc(C)cc1NC(=O)Cc1nc(-c2ccccc2)oc1C	none
Cc1ccc(C(=O)N2CCC(C(NC(=O)c3cccs3)C(=O)NC3CC3)CC2)cc1 (stereo not given)	none
O=C(O)C(c1c[nH]c2cc(Cl)ccc12)N1CCCN(c2ccc(C(F)(F)F)cn2)CC1 (stereo not given)	none
CN(C)C(=O)c1nc(-c2cccc(C(F)(F)F)c2)c2ccccn12	KDM5B inhibitor 35.5µM
CN(c1ccccc1)c1ccc2c(n1)CN(CCOc1ccccc1)C(=O)CO2	KDM5B inhibitor 31.6µM
N#Cc1ccccc1COc1ccc(C=O)cc1	none
CC(=O)NC1=NN(C(C)=O)C(c2ccccc2OCc2ccccc2)S1 (stereo not given)	none
COc1ccc(Cc2nc3nccc(-c4ccc(F)cc4)n3n2)cc1	none
CCOc1ccc(-c2cc3c(=O)n(CCNC(=O)c4cnccn4)ccn3n2)cc1	KDM5B inhibitor 25µM
COCC(=O)N[C@H]1CO[C@H]2[C@@H]1OC[C@@H]2Nc1nccc(-c2ccc(OC)cc2)n1	KDM5B inhibitor 35µM
NC(=O)CC1CCN(C(=O)c2cc(=O)c3ccccc3o2)CC1	none
Cc1ccc(/C=C/S(=O)(=O)NCC(=O)OCC(=O)c2c[nH]c3ccccc23)cc1	none
CCCn1nc(C(=O)NCCc2cccs2)c2ccccc2c1=O	none
Cc1cccc(NC(=O)c2ccc[n+]([O-])c2)n1	none
COc1ccc(NC(=O)Cc2cc(Cl)c3c(c2)OCCCO3)cc1S(=O)(=O)N(C)C	none
COc1ccc(-c2nnc3ccc(N4CCN(c5ccccn5)CC4)nn23)nc1	none
Cn1c2c(c3cc(F)ccc31)CN(C(=O)Nc1cccc(Cl)c1)CC2	KDM5B inhibitor 31.6µM
COC(=O)c1ccc(/C=N/OCc2ccc(Cl)c(Cl)c2)cc1	none
Cc1nc(NC(=O)Cc2c(C)nn(C)c2C)sc1-c1ccccc1	none
O=[N+]([O-])c1cccc(N/N=C/c2cccc(Br)c2)c1	none
CN1CCOc2c(C(=O)NCC[S+](C)(=O)[O-])cc(-c3ccccc3)cc21	KDM5B inhibitor 32µM
Cc1c(C)n(-c2ccc(Cl)cc2)c2ncn(CC(=O)NC(C)c3ccccc3)c(=O)c12 (stereo not given)	none
CC(C)(C)C(=O)CN1C(=O)N(c2ccc(Cl)cc2)S(=O)(=O)c2ccccc21	none
Cc1ccc(C(=O)N2CCCC3(C2)C(=NC2CCCCC2)NC(=O)N3c2cccnc2)cc1 (stereo not given)	none
CC(C)CCNC(=O)c1cc(-c2ccncc2)nc2ccc(S(=O)(=O)N3CCOCC3)cc12	none
Cc1cc(-c2cc(-c3ccccn3)nc3c(C)noc23)ccn1	none
Cn1c(=O)c2nc(SCC(=O)O)n(CCc3ccccc3)c2n(C)c1=O	none
CN(C)c1cccc(Nc2nc3ccccc3nc2NS(=O)(=O)c2cccs2)c1	none
CC(C)NC(=O)c1ccc(C(C)C)cc1	none
Cc1c(OS(=O)(=O)c2cccs2)ccc2c(-c3ccccc3)cc(=O)oc12	none
COc1cccc(-c2nnc(SCC3CCOCO3)n2-c2ccc(C)cc2)c1 (stereo not given)	none
CN1CCOc2c(C(=O)NCCN3CCNC3=O)cc(-c3cccc4[nH]ccc34)cc21	KDM5B inhibitor 32µM
COc1cccc(-c2nc(C3CC(=O)N(c4ccc(F)cc4)C3)no2)c1 (stereo not given)	none
COc1ccc(-c2nccn3cc(C(=O)NCCc4ccccn4)nc23)cc1	KDM5B inhibitor 25µM
CCCCCCCCCCOC(=O)C[N+](C)(C)Cc1ccccc1	none
Cn1ccc2c(C(=O)NCc3cccnc3)nc(-c3cccc(O)c3)cc21	KDM5B inhibitor 40µM
CC(Sc1ccc2c(c1)OCCCO2)C(=O)Nc1ccc(Br)cc1 (stereo not given)	none
O=C(Nc1nonc1-c1ccc2c(c1)CCCC2)c1cc(=O)c2ccc(Br)cc2o1	none
O=C(O)CN(CCCc1ccccc1)CC(=O)O	none
O=C(c1cc2cc(Cl)ccc2oc1=O)N1CCN(c2ccccc2)CC1	none
COCCNC(=O)c1cn2ccnc(-c3ccc(OC)cc3)c2n1	KDM5B inhibitor 20µM
CC(C)c1noc(C(C)Sc2n[nH]c(-c3ccccc3F)n2)n1 (stereo not given)	none
COc1ccc(OCC(=O)NCCNC(=O)c2ccccn2)cc1	none
Cc1cccc(SCc2nc3c(c(=O)[nH]c(=O)n3C)n2C)c1	none
O=C1CC2(CCN(Cc3cccs3)CC2)Oc2cc(Cl)ccc21	none
C#CCN(CC(=O)C(C)(C)C)C(C)(C)C	none
COc1ccc(-c2[nH]ncc2-c2ccccc2)c(O)c1	none
CCN(Cc1ccccc1)C(=O)c1cc2c(N3CCCC3)nc(C)cn2n1	KDM5B inhibitor 25µM
COc1cccc(C(=O)N2CC(Oc3ccc(-c4noc(-c5ccccc5)n4)cc3)C2)c1	none
CC(C)C(=O)N1CCN(c2nc3ccccc3o2)CC1	none
COc1cc(C(=O)N(C)Cc2ccccc2)ccc1OCc1ccccc1	none
